The values below come from PubChem BioAssay AID703 (NMMLSC, 2007).

Molecules are shown by their SMILES. Unmarked numbers belong to inactive results. No rule for the calls is given here.

The target of the experiment is Integrin alpha-4 (Homo sapiens) (UniProt P13612). The experiment can be described thus: VLA-4 ligand binding increase, concentration series – cell-based, LDV-FITC binding, flow cytometry, dose response (AID 703). As to conditions: Jurkat cells, active compounds read high. On the technique in general: In flow cytometry, cells or beads pass a laser one at a time.
Chain of Integrin alpha-4 (Homo sapiens) (P13612 whole entry, looked up): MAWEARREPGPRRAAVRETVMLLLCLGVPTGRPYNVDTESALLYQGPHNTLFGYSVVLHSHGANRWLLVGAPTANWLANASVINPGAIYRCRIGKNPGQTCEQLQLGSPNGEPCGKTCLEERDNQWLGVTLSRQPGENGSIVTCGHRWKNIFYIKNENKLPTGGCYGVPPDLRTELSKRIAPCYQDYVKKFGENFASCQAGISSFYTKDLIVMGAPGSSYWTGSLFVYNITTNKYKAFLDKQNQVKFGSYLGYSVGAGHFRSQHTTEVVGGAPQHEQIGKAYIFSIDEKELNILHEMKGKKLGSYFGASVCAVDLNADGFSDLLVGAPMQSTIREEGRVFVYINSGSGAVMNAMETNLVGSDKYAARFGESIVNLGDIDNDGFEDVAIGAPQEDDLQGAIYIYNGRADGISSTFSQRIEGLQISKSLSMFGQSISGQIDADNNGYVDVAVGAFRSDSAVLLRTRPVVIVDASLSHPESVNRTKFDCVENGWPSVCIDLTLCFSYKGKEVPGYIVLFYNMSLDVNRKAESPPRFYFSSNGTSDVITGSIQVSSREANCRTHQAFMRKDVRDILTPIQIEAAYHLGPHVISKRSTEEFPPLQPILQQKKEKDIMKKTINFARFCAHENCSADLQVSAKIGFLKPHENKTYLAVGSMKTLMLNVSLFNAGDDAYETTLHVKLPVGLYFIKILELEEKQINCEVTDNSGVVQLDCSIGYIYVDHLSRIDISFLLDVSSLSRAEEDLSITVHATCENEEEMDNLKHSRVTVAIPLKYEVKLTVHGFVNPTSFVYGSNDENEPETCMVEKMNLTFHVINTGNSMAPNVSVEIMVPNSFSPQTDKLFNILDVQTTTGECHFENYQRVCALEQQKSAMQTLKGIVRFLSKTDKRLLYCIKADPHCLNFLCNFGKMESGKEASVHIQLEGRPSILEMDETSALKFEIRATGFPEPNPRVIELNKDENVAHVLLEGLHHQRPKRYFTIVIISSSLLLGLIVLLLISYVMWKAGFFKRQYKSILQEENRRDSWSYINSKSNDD

As to `O=c1c2ccccc2[se]n1-c1ccccc1`, the activation at 0 C is 0.
